Data taken from the supplement of paper PMC13380429.

Test system: Vero E6 infected with SARS-CoV-2
Test: morphology score (similarity to uninfected cells); higher = more like uninfected cells
Details: 24 h

Compound	morphology score
c1ccc2nc(N3CCNCC3)ccc2c1 [quipazine] (10 µM)	0.118
CCCCCCNC(=O)n1cc(F)c(=O)[nH]c1=O [Carmofur] (0.833333 µM)	0.222
CCNC(=O)Nc1ccc(-c2nc3c(c(N4CCOC[C@@H]4C)n2)CCN(C2COC2)C3)cc1 (0.833333 µM)	0.13
Cc1cc(CN2CCN(c3c(Br)cnc4nc(-c5ccc(N6CCN(C)CC6)cc5)[nH]c34)CC2)no1 (10 µM)	0.247
O=C(Cc1ccc(Cl)c(Cl)c1)N1CCCC[C@@H]1CN1CCCC1 (10 µM)	0.168
CCN(CCO)CCCOc1ccc2c(Nc3cc(CC(=O)Nc4cccc(F)c4)[nH]n3)ncnc2c1 [barasertib-HQPA] (10 µM)	0.0875
CCCC(O)C(CC)CO (centres undefined) [2-ethyl-1,3-hexanediol] (0.833333 µM)	-0.095
CCN1C(=O)CNc2ncc(-c3ccc(-c4nc[nH]n4)nc3C)nc21 (10 µM)	-0.0465
COc1ccc(Cl)c(Nc2nc3ccccc3nc2NS(=O)(=O)c2cccc(NC(=O)C(C)(C)N)c2)c1 [pilaralisib] (10 µM)	0.0424
NNC(=O)c1ccncc1 [isoniazid] (10 µM)	-0.115
CCOc1ccc(-c2nc(-c3cccc4c3CCC4NCCO)no2)cc1OCC (centres undefined) (10 µM)	0.847
CC(C)c1cc(-c2n[nH]c(=O)n2-c2ccc3c(ccn3C)c2)c(O)cc1O [ganetespib] (0.833333 µM)	0.0711
CO[C@@]1(NC(=O)CSC[C@@H](N)C(=O)O)C(=O)N2C(C(=O)O)=C(CSc3nnnn3C)CS[C@@H]21 [cefminox] (10 µM)	0.045
COc1ncc(-c2ccc3nccc(-c4ccnnc4)c3c2)cc1NS(=O)(=O)c1ccc(F)cc1F (0.833333 µM)	-0.0933
CC1(C)CNc2cc(NC(=O)c3cccnc3NCc3ccncc3)ccc21 [motesanib] (10 µM)	0.196
c1ccc2c(c1)CCCC2C1=NCCN1 (centres undefined) [tetrahydrozoline] (0.833333 µM)	0.00054
NCCCC[C@H](NC(=O)[C@@H]1CCCN1C(=O)[C@@H]1CSSC[C@H](N)C(=O)N[C@@H](Cc2ccc(O)cc2)C(=O)N[C@@H](Cc2ccccc2)C(=O)N[C@@H](CCC(N)=O)C(=O)N[C@@H](CC(N)=O)C(=O)N1)C(=O)NCC(N)=O [lypressin] (10 µM)	0.164
O=C(NC1CCOCC1)c1ccc(-c2cc(-c3c[nH]nc3-c3ccccn3)ccn2)cc1 (10 µM)	-0.0411
O=C(O)CCc1ccc(NCc2cccc(Oc3ccccc3)c2)cc1 (10 µM)	-0.132
Cc1nn(C)c2nc(NNC(=O)Nc3cc(Cl)nc(Cl)c3)cc(C(C)C)c12 (10 µM)	0.0785

Compound	morphology score
CC(=O)OCC1=C(C(=O)O)N2C(=O)[C@@H](NC(=O)CSc3ccncc3)[C@H]2SC1 [cephapirin] (10 µM)	-0.142
C=C(C)[C@@H]1CC[C@]2(C(=O)O)CC[C@]3(C)[C@H](CC[C@@H]4[C@@]5(C)CC[C@H](O)C(C)(C)[C@@H]5CC[C@]43C)[C@@H]12 [betulinic-acid] (10 µM)	0.0296
O=C(O)CCc1c(C(=O)O)[nH]c2cc(Cl)cc(Cl)c12 (10 µM)	-0.0263
CC(=O)OC[C@H]1O[C@@H]([S-])[C@H](OC(C)=O)[C@@H](OC(C)=O)[C@@H]1OC(C)=O.CCP(CC)CC.[Au+] [auranofin] (0.833333 µM)	0.3
CC1CCC(NC(=O)N(CCCl)N=O)CC1 (centres undefined) [semustine] (10 µM)	-0.0906
Oc1cc2c(cc1O)CN(C(=S)NCCc1ccc(Cl)cc1)CCC2 [capsazepine] (10 µM)	-0.103
C[C@]12C[C@H](O)[C@H]3[C@@H](CCC4=CC(=O)CC[C@@]43C)[C@@H]1CC[C@@H]2C(=O)CO [corticosterone] (10 µM)	0.0999
Cc1ncc([N+](=O)[O-])n1CC(O)CN1CCOCC1 (centres undefined) [morinidazole] (10 µM)	0.12
CCC[C@H](N[C@@H](C)C(=O)N1[C@H](C(=O)O)C[C@@H]2CCCC[C@@H]21)C(=O)O [perindoprilat] (10 µM)	0.276
CCN(c1ccccc1)c1cc(=NC)n(C)c(C)n1 (10 µM)	0.203
CN1C(=O)C(Cc2c[nH]c3ccccc23)NC1=S (centres undefined) [necrostatin-1] (10 µM)	0.186
O=C(OCCN1CCCCC1)c1c[nH]c2ccccc12 (10 µM)	0.0285
CN1C(=O)C[C@@H](C(=O)N[C@@H](Cc2c[nH]cn2)C(=O)N2CCC[C@H]2C(N)=O)NC1=O [taltirelin] (10 µM)	0.0707
CC(N)Cc1ccc(O)cc1 (centres undefined) [hydroxyamphetamine] (10 µM)	-0.0633
CCC(=O)NC[C@H](Cc1ccc(OCCc2nc(-c3ccccc3)oc2C)cc1)N/C(C)=C\C(=O)c1ccc(C(F)(F)F)cc1 (10 µM)	-0.0333
CN(C)CCN1C(=O)c2cccc3cc(NC(N)=O)cc(c23)C1=O [unbs-5162] (10 µM)	0.115
Cc1cccc(C)c1OCC(=O)N[C@@H](Cc1ccccc1)[C@@H](O)C[C@H](Cc1ccccc1)NC(=O)[C@H](C(C)C)N1CCCNC1=O [Lopinavir] (10 µM)	0.184
Oc1ccc([C@@H]2Oc3ccc(O)cc3[C@@H]3CCC[C@@H]32)cc1 [erteberel] (10 µM)	0.0963
Cc1c(C2CCN(CCc3ccccc3)CC2)noc1-c1ccc(Cl)cc1 (10 µM)	0.195
